Results reported in PMC8384837, “Expanding the binding specificity for RNA recognition by a PUF domain”.
Changes are numbered by the printed parent chain.

Assays:
Assay in all cases: yeast three-hybrid, YBZ-1, SC-Leu-His + 0.5 mM 3-AT, 4 days
Settings in all cases: tags: N-Gal4 AD-HA kept; label: inside an RPR1-promoter hybrid RNA with tandem MS2 sites; ssRNA
PUM1 PUF domain R2-LFS = PUM1 PUF domain R2-LFS (Homo sapiens, UniProt Q14671 828-1176, N899L;Y900F;Q903S)
In short: (§1)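 The interaction score is the log change in variant frequency from input to selection. Scores were computed in log2 with a pseudocount of 1 for absent variants, using Illumina sequencing of PCR-amplified repeat regions. The input came from four days on SC-Leu and the selection from four days on SC-Leu-His + 0.5 mM 3-AT. The cells were strain YBZ-1 (LexA–MS2 coat fusion, HIS3 reporter) co-expressing Pumilio-1 PUF domain libraries and matching RNA elements from a centromeric plasmid.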

PUM1 PUF domain R2-AYW = PUM1 PUF domain R2-AYW (Homo sapiens, UniProt Q14671 828-1176, N899A;Q903W)
In short: as §1

PUM1 PUF domain R3-TRW = PUM1 PUF domain R3-TRW (Homo sapiens, UniProt Q14671 828-1176, C935T;Q939W)
In short: as §1

PUM1 PUF domain R8-LFK = PUM1 PUF domain R8-LFK (Homo sapiens, UniProt Q14671 828-1176, N1122L;Y1123F;Q1126K)
In short: as §1

PUM1 PUF domain R3-SRT = PUM1 PUF domain R3-SRT (Homo sapiens, UniProt Q14671 828-1176, C935S;Q939T)
In short: as §1

PUM1 PUF domain R4-CMC = PUM1 PUF domain R4-CMC (Homo sapiens, UniProt Q14671 828-1176, N971C;H972M;Q975C)
In short: as §1

PUM1 PUF domain R6-RHS = biological target: T1, PUM1 PUF domain R6-RHS (Homo sapiens, UniProt Q14671 828-1176, N1043R;Y1044H;Q1047S)
T1 sequence: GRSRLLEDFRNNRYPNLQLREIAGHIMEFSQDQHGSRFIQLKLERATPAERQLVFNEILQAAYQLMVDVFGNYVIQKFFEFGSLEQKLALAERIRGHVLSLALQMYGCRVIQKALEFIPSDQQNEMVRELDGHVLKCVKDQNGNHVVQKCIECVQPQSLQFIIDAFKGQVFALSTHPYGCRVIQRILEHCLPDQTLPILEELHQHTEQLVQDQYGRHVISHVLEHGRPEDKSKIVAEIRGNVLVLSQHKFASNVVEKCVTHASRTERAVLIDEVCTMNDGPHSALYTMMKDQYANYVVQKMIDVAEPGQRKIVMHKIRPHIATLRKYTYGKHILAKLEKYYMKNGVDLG
In short: as §1

PUM1 PUF domain R6-LYV = biological target: T2, PUM1 PUF domain R6-LYV (Homo sapiens, UniProt Q14671 828-1176, N1043L;Q1047V)
T2 sequence: T1 sequence with R216L, H217Y, S220V
In short: as §1

PUM1 PUF domain R4-ANC = PUM1 PUF domain R4-ANC (Homo sapiens, UniProt Q14671 828-1176, N971A;H972N;Q975C)
In short: as §1

PUM1 PUF domain R5-RNG = PUM1 PUF domain R5-RNG (Homo sapiens, UniProt Q14671 828-1176, C1007R;R1008N;Q1011G)
In short: as §1

PUM1 PUF domain R5-EAE = PUM1 PUF domain R5-EAE (Homo sapiens, UniProt Q14671 828-1176, C1007E;R1008A;Q1011E)
In short: as §1

PUM1 PUF domain R5-WHY = PUM1 PUF domain R5-WHY (Homo sapiens, UniProt Q14671 828-1176, C1007W;R1008H;Q1011Y)
In short: as §1

PUM1 PUF domain R3-TFG = PUM1 PUF domain R3-TFG (Homo sapiens, UniProt Q14671 828-1176, C935T;R936F;Q939G)
In short: as §1

PUM1 PUF domain R7-KWK = PUM1 PUF domain R7-KWK (Homo sapiens, UniProt Q14671 828-1176, S1079K;N1080W;E1083K)
In short: as §1

PUM1 PUF domain R1-KVI = PUM1 PUF domain R1-KVI (Homo sapiens, UniProt Q14671 828-1176, S863K;R864V;Q867I)
In short: as §1

PUM1 PUF domain R7-KPV = PUM1 PUF domain R7-KPV (Homo sapiens, UniProt Q14671 828-1176, S1079K;N1080P;E1083V)
In short: as §1

PUM1 PUF domain R3-RSW = PUM1 PUF domain R3-RSW (Homo sapiens, UniProt Q14671 828-1176, C935R;R936S;Q939W)
In short: as §1

PUM1 PUF domain R1-RTS = PUM1 PUF domain R1-RTS (Homo sapiens, UniProt Q14671 828-1176, S863R;R864T;Q867S)
In short: as §1

PUM1 PUF domain R3-VSK = PUM1 PUF domain R3-VSK (Homo sapiens, UniProt Q14671 828-1176, C935V;R936S;Q939K)
In short: as §1

PUM1 PUF domain R3-RTI = PUM1 PUF domain R3-RTI (Homo sapiens, UniProt Q14671 828-1176, C935R;R936T;Q939I)
In short: as §1

Sequence of PUM1 PUF domain R4-ANC (Q14671 828-1176 N971A/H972N/Q975C): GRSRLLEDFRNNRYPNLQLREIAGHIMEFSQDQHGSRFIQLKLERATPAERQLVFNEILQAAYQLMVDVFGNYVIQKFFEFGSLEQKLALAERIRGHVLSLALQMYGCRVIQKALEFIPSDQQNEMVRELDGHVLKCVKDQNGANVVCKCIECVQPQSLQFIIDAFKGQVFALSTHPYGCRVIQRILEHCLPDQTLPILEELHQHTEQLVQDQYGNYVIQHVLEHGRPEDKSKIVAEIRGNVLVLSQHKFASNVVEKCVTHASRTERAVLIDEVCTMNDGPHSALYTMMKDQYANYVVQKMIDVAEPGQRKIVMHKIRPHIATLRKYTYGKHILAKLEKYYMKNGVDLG

In the case of “GGCUAGAACUAGUGGAUCCCCCGGCGCCCGGCGGCUCGAGCCCGGGUAAGUGUAAAAAGUCUGCAUGCCGCCGGGCGCCAUGCCUGCAGGUCGACUCUAGAAAACAUG”, the binding signal (PUM1 PUF domain R2-LFS) was 3.97 log2 enrichment (interaction score) and the binding signal (PUM1 PUF domain R2-AYW) was 3.05 log2 enrichment (interaction score).

In the case of “GGCUAGAACUAGUGGAUCCCCCGGCGCCCGGCGGCUCGAGCCCGGGUAAGUGUAAAUAGUCUGCAUGCCGCCGGGCGCCAUGCCUGCAGGUCGACUCUAGAAAACAUG”, the binding signal (PUM1 PUF domain R3-TRW) was 4.35 log2 enrichment (interaction score), the binding signal (PUM1 PUF domain R8-LFK) was 4.86 log2 enrichment (interaction score) and the binding signal (PUM1 PUF domain R3-SRT) was 4.56 log2 enrichment (interaction score). The binding signal (PUM1 PUF domain R4-CMC) was 2.5 log2 enrichment (interaction score), the binding signal (PUM1 PUF domain R6-RHS) was 2.73 log2 enrichment (interaction score) and the binding signal (PUM1 PUF domain R6-LYV) was 2.81 log2 enrichment (interaction score).

For “GGCUAGAACUAGUGGAUCCCCCGGCGCCCGGCGGCUCGAGCCCGGGUAAGCGUAAAUAGUCUGCAUGCCGCCGGGCGCCAUGCCUGCAGGUCGACUCUAGAAAACAUG”, the binding signal (PUM1 PUF domain R8-LFK) was 5.27 log2 enrichment (interaction score).

With “GGCUAGAACUAGUGGAUCCCCCGGCGCCCGGCGGCUCGAGCCCGGGUAAGUGUAUAUAGUCUGCAUGCCGCCGGGCGCCAUGCCUGCAGGUCGACUCUAGAAAACAUG” the binding signal (PUM1 PUF domain R4-ANC) was 4.27 log2 enrichment (interaction score) and the binding signal (PUM1 PUF domain R4-CMC) was 5.2 log2 enrichment (interaction score).

For “GGCUAGAACUAGUGGAUCCCCCGGCGCCCGGCGGCUCGAGCCCGGGUAAGUGUUAAUAGUCUGCAUGCCGCCGGGCGCCAUGCCUGCAGGUCGACUCUAGAAAACAUG”, the binding signal (PUM1 PUF domain R5-RNG) was 4.63 log2 enrichment (interaction score).

With “GGCUAGAACUAGUGGAUCCCCCGGCGCCCGGCGGCUCGAGCCCGGGUAAGUGUGAAUAGUCUGCAUGCCGCCGGGCGCCAUGCCUGCAGGUCGACUCUAGAAAACAUG” the binding signal (PUM1 PUF domain R5-EAE) was 3.11 log2 enrichment (interaction score) and the binding signal (PUM1 PUF domain R5-WHY) was 5.78 log2 enrichment (interaction score).

For “GGCUAGAACUAGUGGAUCCCCCGGCGCCCGGCGGCUCGAGCCCGGGUAAGUGUAACUAGUCUGCAUGCCGCCGGGCGCCAUGCCUGCAGGUCGACUCUAGAAAACAUG”, the binding signal (PUM1 PUF domain R3-TFG) was 0.95 log2 enrichment (interaction score).

“GGCUAGAACUAGUGGAUCCCCCGGCGCCCGGCGGCUCGAGCCCGGGUAAGUGUCAAUAGUCUGCAUGCCGCCGGGCGCCAUGCCUGCAGGUCGACUCUAGAAAACAUG” was tested, and the binding signal (PUM1 PUF domain R5-RNG) was 2.64 log2 enrichment (interaction score).

“GGCUAGAACUAGUGGAUCCCCCGGCGCCCGGCGGCUCGAGCCCGGGUAAGUAUAAAUAGUCUGCAUGCCGCCGGGCGCCAUGCCUGCAGGUCGACUCUAGAAAACAUG” was tested, and the binding signal (PUM1 PUF domain R7-KWK) was 2.56 log2 enrichment (interaction score).

With “GGCUAGAACUAGUGGAUCCCCCGGCGCCCGGCGGCUCGAGCCCGGGUAAGUGUAAAUGGUCUGCAUGCCGCCGGGCGCCAUGCCUGCAGGUCGACUCUAGAAAACAUG” the binding signal (PUM1 PUF domain R1-KVI) was 2.15 log2 enrichment (interaction score).

“GGCUAGAACUAGUGGAUCCCCCGGCGCCCGGCGGCUCGAGCCCGGGUAAGUCUAAAUAGUCUGCAUGCCGCCGGGCGCCAUGCCUGCAGGUCGACUCUAGAAAACAUG” was tested, and the binding signal (PUM1 PUF domain R7-KPV) was 4.07 log2 enrichment (interaction score) and the binding signal (PUM1 PUF domain R7-KWK) was 2.57 log2 enrichment (interaction score).

With “GGCUAGAACUAGUGGAUCCCCCGGCGCCCGGCGGCUCGAGCCCGGGUAAGUGUAAGUAGUCUGCAUGCCGCCGGGCGCCAUGCCUGCAGGUCGACUCUAGAAAACAUG” the binding signal (PUM1 PUF domain R3-SRT) was 4.32 log2 enrichment (interaction score), the binding signal (PUM1 PUF domain R3-RSW) was 0.87 log2 enrichment (interaction score) and the binding signal (PUM1 PUF domain R3-TFG) was 2.15 log2 enrichment (interaction score).

“GGCUAGAACUAGUGGAUCCCCCGGCGCCCGGCGGCUCGAGCCCGGGUAAGUGUAAAUUGUCUGCAUGCCGCCGGGCGCCAUGCCUGCAGGUCGACUCUAGAAAACAUG” was tested, and the binding signal (PUM1 PUF domain R1-RTS) was 4.22 log2 enrichment (interaction score) and the binding signal (PUM1 PUF domain R1-KVI) was 4.79 log2 enrichment (interaction score).

In the case of “GGCUAGAACUAGUGGAUCCCCCGGCGCCCGGCGGCUCGAGCCCGGGUAAGUGUAAUUAGUCUGCAUGCCGCCGGGCGCCAUGCCUGCAGGUCGACUCUAGAAAACAUG”, the binding signal (PUM1 PUF domain R3-TRW) was 0.56 log2 enrichment (interaction score), the binding signal (PUM1 PUF domain R3-SRT) was 1.65 log2 enrichment (interaction score) and the binding signal (PUM1 PUF domain R3-RSW) was 3.81 log2 enrichment (interaction score). The binding signal (PUM1 PUF domain R3-TFG) was 2.64 log2 enrichment (interaction score), the binding signal (PUM1 PUF domain R3-VSK) was 3.36 log2 enrichment (interaction score) and the binding signal (PUM1 PUF domain R3-RTI) was 3.21 log2 enrichment (interaction score).

“GGCUAGAACUAGUGGAUCCCCCGGCGCCCGGCGGCUCGAGCCCGGGUAAGUGUAAAUCGUCUGCAUGCCGCCGGGCGCCAUGCCUGCAGGUCGACUCUAGAAAACAUG” was tested, and the binding signal (PUM1 PUF domain R1-RTS) was 4.45 log2 enrichment (interaction score).

In the case of “GGCUAGAACUAGUGGAUCCCCCGGCGCCCGGCGGCUCGAGCCCGGGUAAGUGUACAUAGUCUGCAUGCCGCCGGGCGCCAUGCCUGCAGGUCGACUCUAGAAAACAUG”, the binding signal (PUM1 PUF domain R4-ANC) was 2.65 log2 enrichment (interaction score) and the binding signal (PUM1 PUF domain R4-CMC) was 2.87 log2 enrichment (interaction score).

In the case of “GGCUAGAACUAGUGGAUCCCCCGGCGCCCGGCGGCUCGAGCCCGGGUAAGUUUAAAUAGUCUGCAUGCCGCCGGGCGCCAUGCCUGCAGGUCGACUCUAGAAAACAUG”, the binding signal (PUM1 PUF domain R7-KPV) was 4.82 log2 enrichment (interaction score).
